Test results from PubChem BioAssay (NCATS).
Inconclusive results are not listed. Entries that show only a call come without a potency. The source made the active and inactive calls. The call rests on the fitted dose curve; in most records, active means well fitted curve in the direction sought with a large enough effect; inconclusive means small, poorly fitted or top-dose-only effect, or another doubt; inactive means no such curve, though single readings can be large; an effect the other way counts as inactive or inconclusive.

Columns and labels:
[1] = Quantitative High-Throughput drug screen in 47 multiple myeloma cell lines against the NCATS MIPE library collection: ARD_JJKsccE7 cell viability assay (AID 1918929); conditions: ARD myeloma cell line viability, CellTiter-Glo, 48 h; series mostly up to 45.8 µM
Summary of the method: (§1)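 Viability readout: CellTiter-Glo luminescence following 5 min room-temperature incubation with reagent. Prior exposure: 48 h, 37C, humidified 5% CO2, 500 cells per well.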

[2] = Quantitative High-Throughput drug screen in 47 multiple myeloma cell lines against the NCATS MIPE library collection: Karpas620_DSMZ cell viability assay (AID 1918959); conditions: Karpas620 myeloma viability, CellTiter-Glo ATP luminescence, 48 h; series mostly up to 45.8 µM; further: nearly all actives have a fitted effect of over 30% in size
Summary of the method: (§2)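 Luminescent ATP measurement with CellTiter-Glo gives viability, scaled between DMSO-only wells (100%) and media-only wells (0%). Cells, 500 per well, faced library compounds for 48 hours at 37C.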

[3] = Quantitative High-Throughput drug screen in 47 multiple myeloma cell lines against the NCATS MIPE library collection: KMM1_JCRB cell viability assay (AID 1918960); conditions: KMM1 myeloma viability, CellTiter-Glo ATP luminescence, 48 h; series mostly up to 45.8 µM; further: nearly all actives have a fitted effect of over 30% in size
Summary of the method: (§3)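 Here, 48 h treatment with MIPE 4.0 agents at 37 °C preceded an ATP luminescence read. Plating density was 500 cells per well.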

[4] = Quantitative High-Throughput drug screen in 47 multiple myeloma cell lines against the NCATS MIPE library collection: JIM3_ECACC cell viability assay (AID 1918963; further: nearly all actives have a fitted effect of over 35% in size); conditions: JIM3 myeloma viability, CellTiter-Glo ATP, 48 h; series mostly up to 45.8 µM
Summary of the method: as §2

[5] = Quantitative High-Throughput drug screen in 47 multiple myeloma cell lines against the NCATS MIPE library collection: ARP1_JJKsccF8 cell viability assay (AID 1918928; further: nearly all actives have a fitted effect of over 40% in size); conditions: ARP1 myeloma cells viability, CellTiter-Glo ATP, 48 h; series mostly up to 45.8 µM
Summary of the method: as §3

[6] = Quantitative High-Throughput drug screen in 47 multiple myeloma cell lines against the NCATS MIPE library collection: JIM1_ECACC cell viability assay (AID 1918964); conditions: JIM1 myeloma viability, CellTiter-Glo ATP luminescence, 48 h; series mostly up to 45.8 µM
Summary of the method: as §1

[7] = Quantitative High-Throughput drug screen in 47 multiple myeloma cell lines against the NCATS MIPE library collection: KHM11_PLB cell viability assay (AID 1918962); conditions: KHM11 myeloma cell viability, CellTiter-Glo ATP luminescence, 48 h; series mostly up to 45.8 µM; further: nearly all actives have a fitted effect of over 35% in size
Summary of the method: as §2

[8] = Quantitative High-Throughput drug screen in 47 multiple myeloma cell lines against the NCATS MIPE library collection: INA6_PLB cell viability assay (AID 1918965; further: nearly all actives have a fitted effect of over 55% in size); conditions: INA6 myeloma viability, CellTiter-Glo ATP luminescence, 48 h; series mostly up to 45.8 µM
Summary of the method: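 Steps: seed 500 cells per well; pin-transfer MIPE 4.0 library; incubate 48 h at 37C, 5% CO2, humidified; add CellTiter-Glo, 5 min room temperature; read luminescence.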
Potency means the concentration at half of the fitted maximal effect.

SMILES: NC(=O)c1ccc(-c2nc(-c3ccc4c(c3)OCO4)c(-c3ccccn3)[nH]2)cc1
- Potency [1]: inactive
- Potency [2]: inactive
- Potency [3]: 1.66 µM (active)
- Potency [4]: inactive

SMILES: CC(=O)Oc1ccccc1C(=O)O
- Potency [5]: inactive
- Potency [3]: inactive

SMILES: CN(C)c1ccc(C2Nc3ccc4ccccc4c3C3=C2C(=O)CC(C)(C)C3)cc1Br (stereo not drawn)
- Potency [1]: inactive
- Potency [3]: 4.69 µM (active)
- Potency [6]: 0.0019 µM (active)

SMILES: O=C1[C@H](Cc2ccc(O)cc2)N2C(=O)CCN(C(=O)NCc3ccccc3)[C@H]2CN1Cc1cccc2ccccc12
- Potency [5]: 4.18 µM (active)
- Potency [2]: inactive
- Potency [7]: 2.96 µM (active)

SMILES: CNC(=O)c1ccc(N2C(=S)N(c3ccc(C#N)c(C(F)(F)F)c3)C(=O)C2(C)C)cc1F
- Potency [5]: inactive
- Potency [7]: inactive
- Potency [4]: inactive

SMILES: C#Cc1cccc(Nc2ncnc3cc(OCCOC)c(OCCOC)cc23)c1
- Potency [1]: 5.9 µM (active)
- Potency [2]: 4.69 µM (active)
- Potency [7]: 3.32 µM (active)
- Potency [4]: 9.35 µM (active)
- Potency [8]: 18.7 µM (active)

SMILES: CCC(C)N(C)C(=O)c1cc2ccccc2c(-c2ccccc2Cl)n1 (stereo not drawn)
- Potency [5]: 0.296 µM (active)
- Potency [7]: inactive
- Potency [8]: inactive

SMILES: COc1ccc2nc(S(=O)Cc3ncc(C)c(OC)c3C)[nH]c2c1 (stereo not drawn)
- Potency [5]: inactive
- Potency [4]: inactive

SMILES: O=C(c1cc(Cc2n[nH]c(=O)c3ccccc23)ccc1F)N1CCN(C(=O)C2CC2)CC1
- Potency [5]: inactive
- Potency [2]: inactive
- Potency [6]: inactive
- Potency [8]: 16.6 µM (active)

SMILES: CC(=O)NC(C)c1ccc(Oc2ccc(OC(C)C)cc2)cc1 (stereo not drawn)
- Potency [5]: 16.6 µM (active)
- Potency [2]: 0.296 µM (active)
- Potency [4]: 3.32 µM (active)
- Potency [6]: inactive

SMILES: CC[C@@H](C)[C@H](NC(=O)[C@H](CC1CCCCC1)NC(=O)c1ccno1)C(=O)N1CCC2(CCc3ccccc32)CC1
- Potency [1]: inactive
- Potency [2]: inactive
- Potency [3]: inactive
- Potency [7]: inactive
- Potency [8]: inactive

SMILES: O=C(O)COCCN1CCN(C(c2ccccc2)c2ccc(Cl)cc2)CC1 (stereo not drawn)
- Potency [1]: inactive
- Potency [2]: inactive
- Potency [3]: inactive
- Potency [7]: 7.43 µM (active)

SMILES: CC(C)(C)OC(=O)CN(Cc1ccc(Cl)cc1)Cc1ccc([N+](=O)[O-])s1
- Potency [1]: inactive
- Potency [2]: inactive
- Potency [7]: inactive
- Potency [4]: 16.6 µM (active)

SMILES: Cc1cc2c(C(C)C)c(O)c(O)c(C=O)c2c(O)c1-c1c(C)cc2c(C(C)C)c(O)c(O)c(C=O)c2c1O
- Potency [5]: 10.5 µM (active)
- Potency [2]: 8.33 µM (active)
- Potency [3]: inactive
- Potency [7]: 10.5 µM (active)
- Potency [4]: 8.33 µM (active)
- Potency [8]: 9.35 µM (active)

SMILES: Nc1nc2ccc(OC(F)(F)F)cc2s1
- Potency [1]: 16.6 µM (active)
- Potency [2]: inactive
- Potency [3]: inactive
- Potency [7]: inactive
- Potency [4]: inactive
- Potency [8]: inactive

SMILES: CN1CCN(CCCN2c3ccccc3Sc3ccc(C(F)(F)F)cc32)CC1
- Potency [1]: inactive
- Potency [3]: inactive
- Potency [7]: 10.5 µM (active)
- Potency [4]: 8.33 µM (active)
- Potency [6]: inactive
- Potency [8]: 9.35 µM (active)

SMILES: Clc1cccc(Cl)c1NC1=NCCN1
- Potency [5]: inactive
- Potency [2]: inactive
- Potency [7]: inactive
- Potency [4]: inactive

SMILES: CCc1ccc(CCOc2ccc(CC3SC(=O)NC3=O)cc2)nc1 (stereo not drawn)
- Potency [1]: inactive
- Potency [7]: inactive
- Potency [4]: inactive
- Potency [6]: inactive
- Potency [8]: inactive
